TIM10 inh: growth inhibitors of isogenic TIM10 control yeast, primary screen, counter-screen for tim10-1 yeast inhibitor project, luminescence, uHTS. S. cerevisiae TIM10 strain growth, BacTiter-Glo luminescence, 24 h. inhibition, % at 10 µM. 330,000 tested, 1.4% active. AID 463195, 2010;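 active = inhibition of 40% or more at the single tested concentration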;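 note: wild-type TIM10 isogenic control strain grown at permissive 25 °C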
PfHsp90 yeast 2: growth inhibition of PfHsp90-expressing yeast, primary screen, antimalarial PfHsp90 inhibitor project, S. cerevisiae, BacTiter-Glo luminescence, single point, set 2. inhibition, % at 9.4 µM. AID 504621, 2011. BacTiter-Glo ATP, 48 h; yeast lacking PDR1 and PDR3 efflux regulators. 310,000 tested, 0.32% active;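 active = every replicate shows inhibition above about 80%, whatever the replicate mean, limit read from the data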;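 note: 0% = DMSO neutral controls and 100% = 20 µM radicicol positive controls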
tim10-1 inh: growth inhibitors of tim10-1 mutant yeast, primary screen, luminescence, uHTS; S. cerevisiae tim10-1 ts strain growth, BacTiter-Glo, 24 h; inhibition, % at 20 µM; 330,000 tested, 2.2% active;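 active = inhibition of at least 40%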;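 note: mutant grown at 25 °C; 0% = DMSO wells with yeast and 100% = wells holding no yeast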
tim23-1 inh: growth inhibitors of tim23-1 mutant yeast, primary screen, luminescence, uHTS | S. cerevisiae tim23-1 growth, BacTiter-Glo luminescence, 24 h | inhibition, % at 20 µM | 330,000 tested, 1.3% active | AID 463212, 2010;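 active = growth inhibition of the mutant yeast at or above 50%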;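 note: temperature-sensitive mutant grown at 25 °C; plate controls were DMSO-treated mutant yeast for no effect and medium wells lacking yeast for full effect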
V-ATPase pH: regulators of yeast V-ATPase proton pumping, primary screen, pHLuorin cytosolic pH fluorescence; S. cerevisiae; response, % at 10 µM; 350,000 tested, 0.37% active; AID 504577, 2011; in the data active = response mostly above about 7.3%, no sharp cut-off; inactive = mostly below about 5.4%; note: actives read high
V-ATPase pH SP: yeast V-ATPase proton pumping modulators, confirmation, S. cerevisiae, pH-sensitive GFP, second cherry-pick | response, % at 10 µM | 980 tested, 2% active | S. cerevisiae pHLuorin cytosolic pH, V-ATPase proton transport | AID 602197, 2012 | shares compounds with V-ATPase pH; in the data active = response above about 24%;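 note: plate controls were vehicle wells for no effect and positive control wells for full effect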
Starred values were filed as active, the others as inactive; . = no result given. Shown are actives, neighbours in structure and some others; about 3.7% of the full set was active somewhere.

SMILES | TIM10 inh | PfHsp90 yeast 2 | tim10-1 inh | tim23-1 inh | V-ATPase pH | V-ATPase pH SP
Cc1ccsc1-c1nc(CN(C)C(C2CC2)C2CC2)c(C)o1 | 19 | 6 | 12 | 6 | 18* | 1
CCOC(=O)Cc1cc(=O)n2[nH]c(C)c(-c3ccccc3OC)c2n1 | -2 | 14 | 15 | 10 | 19* | 0
N#CC(=C1CCCC1)c1nc(-c2ccccc2)cs1 | -5 | 5 | 7 | -7 | 9.7* | -4
O=C(Oc1ccc2ccc(=O)oc2c1)c1cccs1 | 23 | -17 | 29 | 14 | 25* | 1
Cc1cc(=O)[nH]n(CCO)c1=O | 5 | -5 | 3 | -11 | 13* | -2
CC(CNc1ccc(Cl)cc1)(CNc1ccc(Cl)cc1)[N+](=O)[O-] | . | . | . | . | 8.8* | 2
c1ccc(CSc2nc3ncncc3[nH]2)cc1 | 3 | -2 | 6 | 17 | 0 | .
COC(=O)/C(=C\c1cc(OC)c(OC)c(OC)c1)c1nc2ccccc2[nH]1 | 17 | 8 | 24 | 39 | 0 | .
COc1cc2nc(N3CCNCC3)nc(N)c2cc1OC | -20 | 18 | -11 | -67 | -3 | .
CCCc1cc(-c2n[nH]c(=S)n2CC)cs1 | 38 | 23 | 29 | 40 | -2 | .
COc1ccc(S(=O)(=O)N2CCCCC2)cc1NC(=O)c1cnc(C)cn1 | -1 | 1 | 8 | 5 | -1 | .
Cc1noc(C)c1C(=O)OCC(=O)Nc1ncc(Cl)c(C)c1Cl | -8 | . | 2 | 14 | 11* | 1
O=c1cc(-c2c(F)c(F)c(F)c(F)c2F)oc2ccccc12 | 15 | -50 | 17 | 28 | 1 | .
CCn1c(SCC(=O)NCC(=O)Nc2ccc(F)cc2)nnc1-c1cccs1 | -11 | -7 | -2 | -3 | 8.6* | -6
N#C/C(=C\c1ccco1)C(=O)Nc1ccc(S(N)(=O)=O)cc1 | -45 | -1 | -32 | -17 | 8.6* | -7
O=C(O)CN(c1cccc(C(F)(F)F)c1)S(=O)(=O)c1ccccc1 | -2 | -2 | -9 | 6 | 8.6* | -3
O=C(NCC(c1ccco1)N1CCCC1)c1sc2cc(F)ccc2c1Cl (stereo not given) | 3 | 4 | 5 | 18 | 8.6* | 3
NCCCSC1=NCCCN1 | 0 | 2 | 6 | 7 | 0 | 2
Cc1c(NC(=O)COC(=O)C2(c3ccccc3F)CCCC2)c(=O)n(-c2ccccc2)n1C | -24 | 15 | 8 | 15 | 11* | -2
O=[N+]([O-])c1ccc(N=Nc2ccc(O)c3ccccc23)cc1 | . | -16 | . | . | -3 | .
O=C(Nc1ccc(Cl)c(S(=O)(=O)N2CCCCC2)c1)c1cccnc1 | 16 | -12 | 20 | 11 | 8 | .
CCCC(O)(c1ccc(OC)cc1)C(CN1CCOCC1)c1ccc(Cl)cc1 (stereo not given) | -1 | 3 | 24 | 19 | 12* | 2
Cc1ccc(S(=O)(=O)NCC(=O)OCCOc2ccccc2F)cc1 | 3 | -7 | 25 | 18 | -1 | .
Cc1cc(-c2ccccc2)nc(N(C)NC(=O)c2ccc(Cl)cc2)c1S(C)(=O)=O | 7 | -22 | 4 | 7 | 18* | -3
Cn1c(SCC(=O)Nc2ccccc2)nc(O)cc1=O | 4 | 14 | 2 | -2 | 8.9* | -1
SMILES | TIM10 inh | PfHsp90 yeast 2 | tim10-1 inh | tim23-1 inh | V-ATPase pH | V-ATPase pH SP
CN(C)CCCNC(=O)c1ccc(-c2cc(O)c3ncccc3c2)cc1 | -26 | 0 | 4 | 7 | 1 | .
O=C(COC(=O)/C=C/c1cccc(C(F)(F)F)c1)NCCN1C(=O)CSC1=O | 0 | -5 | 10 | 15 | -3 | .
O=c1[nH]n(-c2ccc(Cl)cc2)c(=O)c(Cl)c1Cl | 6 | . | -27 | 8 | 2 | 1
C/C(CC1CC(C)OC1=O)=N\NC(N)=S (stereo not given) | 8 | -8 | 3 | -1 | 1 | .
O=C(N[C@@H](Cc1c[nH]c2ccccc12)C(=O)O)C1CCN(S(=O)(=O)c2ccc(Cl)cc2)CC1 | 2 | -2 | 0 | 4 | 3 | .
CCc1ccc(C(=O)NNc2cc(Cl)cc(Cl)c2)cc1 | 6 | 7 | -7 | 23 | 1 | .
CCc1noc(C)c1C(=O)N1CCN(S(=O)(=O)c2cccs2)CC1 | 4 | -36 | -18 | 13 | 7.1* | 1
O=C1C(C=NC2CC2)=C(O)c2ccccc21 | -2 | -10 | -7 | 4 | 9.8* | 0
Cc1csc2nc(O)c(C(=O)NCCCN3CCCC3=O)c(=O)n12 | -12 | . | 1 | 4 | -5 | .
COc1ccccc1N1CC(C(=O)Nc2ccccc2N2CCCC2)CC1=O (stereo not given) | -4 | -15 | -9 | -2 | 7.6* | 1
CNC(=O)NC(=O)CN1C(=O)NC2(CCOc3ccccc32)C1=O (stereo not given) | -5 | -29 | 0 | -4 | 4 | .
CCCCCOc1ccc(CSCCNC(=S)Nc2ccccc2)cc1 | 23 | -4 | 5 | 12 | -1 | .
O=C(NC1CCOc2ccccc21)C1CCCC1 (stereo not given) | 7 | -3 | -13 | 2 | 2 | .
N#C/C(=C\c1c[nH]c2ccccc12)c1nnc2n1CCCCC2 | 3 | -1 | 12 | 10 | -2 | .
COc1ccc(S(=O)(=O)N2CCN(Cc3c[nH]c4ccccc34)CC2)cc1 | 7 | -8 | 25 | 29 | 7.8* | 1
CC(=O)Nc1ccc(S(=O)(=O)NCCOc2ccc(Cl)cc2C)cc1 | 13 | 6 | 7 | 15 | -2 | .
O=c1cc(-c2ccco2)nc(-c2cccs2)o1 | -1 | -9 | 29 | 50 | 9.5* | 4
CC(NC(=O)c1ccc(F)cc1F)C1CC2CCC1C2 (stereo not given) | -9 | 10 | 20 | 27 | 2 | .
O=S(=O)(NC1=NCCC1)c1ccc(F)cc1F | 3 | -5 | 3 | 3 | 9.1* | -2
CC1CN(C2CCN(C(=O)c3ccccc3)CC2)CC(C)O1 (stereo not given) | -11 | 21 | -7 | 14 | 9.3* | 1
Cc1ccc(NC(=S)NNC(=O)c2ccc(N3CCOCC3)c([N+](=O)[O-])c2)cc1Cl | 28 | -42 | -5 | 14 | -4 | .
Cc1noc(NS(=O)(=O)c2ccc(NC(=O)/C=C/c3ccccc3)cc2)c1C | -2 | 13 | 0 | 2 | 13* | 4
Cc1nn(CC(=O)Nc2ccc3nc4n(c(=O)c3c2)CCCC4)c(C)c1[N+](=O)[O-] | -10 | -5 | 15 | -6 | 0 | .

Compound activity from PubChem BioAssay.
